“And” between values parts separate entries of the source, which are not always exact repeats. Equal entries are not always repeated. Structures can show the parent of a compound that is named as a salt.
Columns and labels:
Assay in all cases: cell viability relative to vehicle control; higher = less cytotoxic
Conditions in all cases: 10 µM
K562 = tested on: K562
In short: (§1)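 CRISPR-edited mutant clones and isogenic wild-type clones from four leukaemia lines were screened against Selleck bioactive, kinase and epigenetic probe libraries, with identity-inconsistent compounds excluded. Each compound was acoustically dispensed at a single 10 µM dose into 384-well plates holding 2000 cells in 50 µL medium per well. After 48 h the supernatant was removed and CellTiter-Glo luminescence was read. Viability was expressed as percent of the on-plate vehicle control and analysed in Genedata Screener.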

MARIMO = tested on: MARIMO
In short: as §1

MOLM14 = tested on: MOLM14
In short: as §1

OCI-AML2 = tested on: OCI-AML2
In short: as §1

| Structure (SMILES) | cell viability (K562; SRSF2 genotype: SRSF2 P95H/wt) | cell viability (K562; SRSF2 genotype: SRSF2 wt/wt) | cell viability (MARIMO; SRSF2 genotype: SRSF2 P95H/wt) | cell viability (MARIMO; SRSF2 genotype: SRSF2 wt/wt) | cell viability (MOLM14; SRSF2 genotype: SRSF2 P95H/wt) | cell viability (MOLM14; SRSF2 genotype: SRSF2 wt/wt) | cell viability (OCI-AML2; SRSF2 genotype: P95H/wt) | cell viability (OCI-AML2; SRSF2 genotype: wt/wt) |
| --- | --- | --- | --- | --- | --- | --- | --- | --- |
| CNCc1ccc(-c2cc(-c3nc(-c4ccc(S(=O)(=O)C(C)C)cc4)cnc3N)on2)cc1 | 3.16% and 2.89% | 1.89% | 0.36% | 0.32% | 0.28% | 0.34% | 0.39% | 0.9% |
| CC[C@H]1OC(=O)[C@H](C)[C@@H](O[C@H]2C[C@@](C)(OC)[C@@H](O)[C@H](C)O2)[C@H](C)[C@@H](O[C@@H]2O[C@H](C)C[C@H](N(C)C)[C@H]2O)[C@](C)(O)C[C@@H](C)CN[C@H](C)[C@@H](O)[C@]1(C)O [Azathramycin] | 104% and 112% | 115% | 107% | 104% | 109% | 108% | 111% | 97.8% |
| CCCC(CCC)C(=O)O [Valproic acid sodium salt (Sodium valproate)] | 95% and 89.8% | 102% | 84.2% | 91.5% | 93.2% | 93.7% | 89.8% | 95.9% |
| Nc1nc(N)c2nc(-c3cccc(O)c3)c(-c3cccc(O)c3)nc2n1 | 95% and 105% | 88.6% | 111% | 101% | 108% | 107% | 98.5% | 91.4% |
| Cc1ccccc1C(C(=O)NC1CCCCC1)N(C(=O)Cn1ccnc1C)c1cccc(F)c1 (stereo not drawn) | 103% and 101% | 97.1% | 99.2% | 98.6% | 100% | 99.8% | 101% | 105% |
| NCCOc1cc(C(=O)Nc2cc(OCCN)c3ccccc3n2)nc(C(=O)Nc2cc(OCCN)c3ccccc3n2)c1 [Pyridostatin Trifluoroacetate Salt] | 87.7% and 94.2% | 72.6% | 83.8% | 84.5% | 57.4% | 33.6% | 6.12% | 17.8% |
| CC1CCC2(C(=O)OC3OC(CO)C(O)C(O)C3O)CCC3(C)C(=CCC4C5(C)CCC(OC6OCC(O)C(O)C6O)C(C)(C)C5CCC43C)C2C1(C)O (stereo not drawn) [Ziyu-glycoside I] | 103% and 96.8% | 99.4% | 101% | 99.9% | 107% | 105% | 99% | 100% |
| CCC1(c2c[nH]cn2)Cc2ccccc2C1 [Atipamezole hydrochloride] | 90.5% and 99.4% | 104% | 92.4% | 99.1% | 96.2% | 99.7% | 98.5% | 95.2% |
| CCc1cc(Nc2nccc(-c3c(-c4ccc(OC)c(C(=O)Nc5c(F)cccc5F)c4)nc4ccccn34)n2)c(OC)cc1N1CCC(N2CCN(S(C)(=O)=O)CC2)CC1 | 88.6% and 96.3% | 97.3% | 106% | 108% | 105% | 100% | 93.9% | 98.7% |
| Nc1ccc(Oc2ccc(-c3ccc(Oc4ccc(N)cc4)cc3)cc2)cc1 [4,4prime-Bis(4-aminophenoxy)biphenyl] | 103% and 98.3% | 110% | 96.9% | 101% | 100% | 102% | 96% | 112% |
| Cc1cc(N2CCOCC2)ccc1Nc1nc(NC2CCCCC2)c2[nH]cnc2n1 | 86.8% and 92.1% | 94.6% | 53% | 53.9% | 49.6% | 39% | 37.8% | 39.8% |
| NC(=O)c1cccc(-c2cccc(OC(=O)NC3CCCCC3)c2)c1 | 95.8% and 91.2% | 96.1% | 95% | 92.4% | 99.5% | 99% | 88.6% | 96.4% |
| CCN(CC)c1ccc2c(-c3ccccc3C(=O)O)c3ccc(=[N+](CC)CC)cc-3oc2c1 [Rhodamine B] | 51.1% and 54.3% | 53% | 51.3% | 59.4% | 48.5% | 61% | 58.7% | 49.6% |
| Fc1ccc2[nH]ccc2c1-c1nc(N2CCOCC2)c2sc(CN3CCN(CC4CC4)CC3)cc2n1 | 77.2% and 81.7% | 76.6% | 68.5% | 67.3% | 45.5% | 45.1% | 40.4% | 34.5% |
| CC(C)(C)NC(=O)N[C@H](C(=O)N1C[C@H]2[C@@H]([C@H]1C(=O)NC(CC1CCC1)C(=O)C(N)=O)C2(C)C)C(C)(C)C (stereo partly drawn) [Boceprevir] | 85.6% and 87.6% | 84.2% | 71.3% | 73.2% | 91.1% | 84.3% | 84% | 88.9% |
| C[C@]12C=CC(=O)C=C1CC[C@@H]1[C@@H]2C(=O)C[C@@]2(C)[C@H]1CC[C@]2(O)C(=O)CO [Prednisone (Adasone)] | 102% and 107% | 95.5% | 104% | 101% | 108% | 107% | 106% | 110% |
| COC(=O)C=Cc1ccc(O)cc1 [Methyl 4-hydroxycinnamate] | 95% and 87.9% | 82.3% | 83.5% | 97.5% | 85.6% | 95.2% | 105% | 105% |
| Nc1ccccc1NC(=O)c1cnccn1 | 91.8% and 96% | 82.8% | 76.7% | 90.7% | 75.5% | 73.9% | 81.3% | 88.3% |
| CC(=O)O[C@H](CC(=O)O)C[N+](C)(C)C [O-Acetyl-L-carnitine hydrochloride] | 112% and 110% | 110% | 110% | 110% | 101% | 108% | 105% | 104% |
| COc1cc2nc(N3CCN(C(=O)C4COc5ccccc5O4)CC3)nc(N)c2cc1OC (stereo not drawn) [Doxazosin mesylate] | 94.7% and 100% | 95.9% | 105% | 101% | 92.2% | 105% | 92.7% | 96.5% |
| CCCCCCOc1cc(C)c(O)c(C)c1C [HTHQ(1-O-Hexyl-2,3,5-trimethylhydroquinone)] | 93.5% and 93.8% | 106% | 89.1% | 96% | 91.1% | 102% | 98.7% | 107% |

| Structure (SMILES) | cell viability (K562; SRSF2 genotype: SRSF2 P95H/wt) | cell viability (K562; SRSF2 genotype: SRSF2 wt/wt) | cell viability (MARIMO; SRSF2 genotype: SRSF2 P95H/wt) | cell viability (MARIMO; SRSF2 genotype: SRSF2 wt/wt) | cell viability (MOLM14; SRSF2 genotype: SRSF2 P95H/wt) | cell viability (MOLM14; SRSF2 genotype: SRSF2 wt/wt) | cell viability (OCI-AML2; SRSF2 genotype: P95H/wt) | cell viability (OCI-AML2; SRSF2 genotype: wt/wt) |
| --- | --- | --- | --- | --- | --- | --- | --- | --- |
| COCCNC(=O)Nc1ccc2nc(-c3cccs3)c(-c3cccs3)nc2c1 [ACSS2 inhibitor] | 82.9% and 79.4% | 84.3% | 85.1% | 97.7% | 89.1% | 94.8% | 91.5% | 95.1% |
| Cc1nn(C)c2nc(NNC(=O)Nc3cc(Cl)nc(Cl)c3)cc(C(C)C)c12 | 70.7% and 79.6% | 70% | 82.1% | 61.8% | 83% | 83.8% | 50.5% | 55.4% |
| COc1ncc(-c2ccc3nccc(-c4ccnnc4)c3c2)cc1NS(=O)(=O)c1ccc(F)cc1F | 31.8% and 30.2% | 34.8% | 26.4% | 24.1% | 1.48% | 11.9% | 0.26% | 1.55% |
| O=C1CCc2cc(OCCCCc3nnnn3C3CCCCC3)ccc2N1 [Cilostazol] | 97.9% and 98.4% | 96.8% | 103% | 102% | 100% | 101% | 109% | 97.9% |
| Nc1nnc(-c2cccc(Cl)c2Cl)c(N)n1 [Lamotrigine] | 95.7% and 94.8% | 95% | 94.7% | 107% | 102% | 103% | 101% | 98.3% |
| CC(C)(C)OC(=O)Nc1ccc(-c2cc(C(=O)NCCCCCCC(=O)NO)no2)cc1 | 1.43% and 12.4% | 5.74% | 9.27% | 11.5% | 0.79% | 0.64% | 1.39% | 2.31% |
| C=CC[S+]([O-])C[C@H](N)C(=O)O (stereo partly drawn) [Alliin] | 105% | 107% | 104% | 96.5% | 114% | 107% | 102% | 98.2% |
| CC(C)(Sc1ccncc1-c1ccc(C#N)c2ccccc12)C(=O)O [Verinurad (RDEA3170)] | 102% and 101% | 102% | 105% | 104% | 95.8% | 102% | 109% | 105% |
| CCCCCCCCCCCCCC(=O)OCC(COC(=O)CCCCCCCCCCCCC)OC(=O)CCCCCCCCCCCCC [Tritetradecanoin] | 107% and 104% | 103% | 100% | 107% | 101% | 102% | 102% | 107% |
| CN1CCN(CCCNc2ncc(Cl)c(-c3cc4c(C(=O)NC5CC5)cccc4s3)n2)CC1 | 97.4% and 98.7% | 93.2% | 81.4% | 85.8% | 58.8% | 79.9% | 68.8% | 72.7% |
| O=c1[nH]c(=S)[nH]c2nc(-c3ccccc3)c(-c3ccccc3)nc12 | 97.9% and 90.8% | 92% | 103% | 105% | 92.8% | 97.4% | 98.9% | 98.3% |
| COc1cc(-c2cn(C)c(=O)c3cnccc23)cc(OC)c1CN(C)C | 104% and 95.7% | 105% | 99.4% | 87.2% | 103% | 95.9% | 98.6% | 113% |
| CC(C)c1c2cc(-c3ccnc(NC4CCC(NC5CCOCC5)CC4)n3)ccc2nn1C (stereo not drawn) | 10% and 24.4% | 8.4% | 13.4% | 6.58% | 0.76% | 0.31% | 2.85% | 13.2% |
| CCC[S+]([O-])c1ccc2[nH]c(NC(=O)OC)nc2c1 (stereo not drawn) [Albendazole Oxide (Ricobendazole)] | 88.8% and 83.5% | 80.6% | 85.7% | 88% | 88.2% | 95.4% | 87.8% | 95.5% |
| CCNC(=O)c1noc(-c2cc(Cl)c(O)cc2O)c1-c1ccc(OC)cc1 | 20.7% and 32.8% | 25.5% | 31.9% | 25.1% | 2.02% | 2.25% | 16.2% | 20.2% |
| CN(C)c1cc(NC(=O)CNC(C)(C)C)c(O)c2c1CC1CC3C(N(C)C)C(=O)C(C(N)=O)=C(O)C3(O)C(=O)C1=C2O (stereo not drawn) [Tigecycline] | 94.1% | 97.6% | 94.9% | 97.2% | 99.2% | 96.9% | 106% | 95.7% |
| CC12CCC(O)CC1=CCC1C2CCC2(C)C(C(O)CC(O)(C(F)(F)F)C(F)(F)F)CCC12 (stereo not drawn) | 86.1% and 93.4% | 98.3% | 97% | 90.3% | 76.7% | 91.8% | 71.3% | 76.3% |
| COc1ccc(NC(=O)c2ccc(C(=N)N(C)C)cc2)c(C(=O)Nc2ccc(Cl)cn2)c1 [Betrixaban maleate] | 96.1% and 95.9% | 89.5% | 86.5% | 89.9% | 99.9% | 102% | 81.3% | 76.5% |
| Cc1cccc(-c2[nH]c(C(C)(C)C)nc2-c2ccc3c(c2)OCO3)n1 | 63.9% and 60.2% | 47.6% | 61.4% | 63.3% | 84.9% | 83.8% | 52.6% | 50% |
| CC(=O)OCC(CCn1cnc2cnc(N)nc21)COC(C)=O [Famciclovir (Famvir)] | 103% and 95.1% | 90.8% | 99.7% | 104% | 99.3% | 97.5% | 94.7% | 98% |
